Pf_Dd2_inh – P. falciparum Dd2 growth inhibitors, primary screen, SYBR Green fluorescence, single dose replicates; 72 h; active compounds read low; activity change, % at 10 µM; 94,000 compounds, 2.3% hits; AID 1159554, 2015; in the data active = activity change below about -80%; inconclusive = no clear call, values can overlap the other calls
T_cruzi_growth-1 – T. cruzi intracellular proliferation inhibitors, primary screen, cell-based, beta-gal Tulahuen parasites, NIH3T3 host, luminescence. T. cruzi beta-gal in NIH3T3, GalScreen luminescence, 90 h. inhibition, % at 8.34 µM. 77,000 compounds, 5.9% hits;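 active = mean inhibition above about 93%, with at least 55% of replicates each passing it, limit read from the data, passing the limit was not always enough; inconclusive = only one of those two conditions holds; inactive = neither condition holds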
C_diff_growth – C. difficile growth inhibitors, primary screen, HTS. Clostridium difficile clinical isolate growth, OD600, 24 h; active compounds read low. growth activity, negative = inhibition, % at 16 µg/mL (by protocol). 86,000 compounds, 0.25% hits. AID 1259249, 2017;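 active = mean growth activity at or below -80% and every replicate also at or below -80%; inconclusive = mean at or below -80% but some replicate above -80%; inactive = mean growth activity above -80%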;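 also: 0% = DMSO wells and -100% = levofloxacin 16 µg/mL wells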
T_cruzi_growth-2 – T. cruzi intracellular proliferation inhibitors, confirmation, cell-based, NIH3T3 host, beta-gal parasite, luminescence, cherry-pick; shares compounds with T_cruzi_growth-1; T. cruzi beta-gal in NIH3T3, GalScreen luminescence, 90 h; inhibition, % at 8.35 µM; 5,600 compounds, 72% hits;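 active = mean replicate inhibition above about 95% and at least 55% of replicates individually reaching it, limit read from the data; inconclusive = only one of the two criteria is met; inactive = neither criterion is met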
T_cruzi_growth-3 – inhibitors of intracellular T. cruzi replication, confirmation, NIH3T3 host cells, beta-gal parasites, cherry-pick, set 2 | shares compounds with T_cruzi_growth-1 | inhibition, % at 2.09 µM | 5,600 compounds, 21% hits | AID 651740, 2012 | T. cruzi beta-gal in NIH3T3, GalScreen luminescence, 90 h;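 active = mean inhibition above about 95%, with at least 55% of replicates also reaching it, limit read from the data; inconclusive = meets just one of the two conditions; inactive = meets neither condition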;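 also: plate controls were neutral control median for no effect and positive control median for full effect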
NIH3T3_tox – cytotoxicity in mouse NIH/3T3 fibroblasts, confirmation, cytotoxicity control for T. cruzi proliferation inhibitor project, cell-based, cherry-pick, single point | shares compounds with T_cruzi_growth-1 | NIH/3T3 viability, CellTiter-Glo ATP luminescence, 90 h | cytotoxicity (signal decrease), % at 8.35 µM | 5,600 compounds, 14% hits;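 active = mean signal decrease across replicates above about 35% based on untreated-well scatter, with enough replicates individually passing, limit read from the data; inconclusive = no rule stated though some were filed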;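 also: 0% = median of neutral control wells and 100% = median of positive control wells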
NIH3T3_tox_2 – NIH/3T3 fibroblast cytotoxicity, confirmation, cytotoxicity control, cell-based, cherry-pick, single point, set 2. inhibition, % at 24.9 µM. NIH/3T3 viability, CellTiter-Glo ATP luminescence, 90 h. shares compounds with T_cruzi_growth-1. AID 651744, 2012. 5,600 compounds, 56% hits;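 active = mean loss of cell viability signal at or above a set limit, and enough replicates individually reaching it; inconclusive = meets only the mean limit or only the replicate share; inactive = meets neither condition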;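 also: 0% = median of neutral control wells and 100% = median of positive control wells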
* marks the source's active call; other numbers are inactive results; ? = inconclusive; / = no result shown. A selection: hits, their analogues and other compounds. The true share with any hit is near 6.8%.

SMILES Pf_Dd2_inh T_cruzi_growth-1 C_diff_growth T_cruzi_growth-2 T_cruzi_growth-3 NIH3T3_tox NIH3T3_tox_2
C[C@H]1CCCCO[C@@H](CN(C)C(=O)Cc2ccccc2)[C@@H](C)CN([C@@H](C)CO)C(=O)c2cc(NS(=O)(=O)c3ccc(Cl)cc3)ccc2O1 -65 101* 5 109* 80 -23 17
CN1C[C@H](O)COC[C@@H]2O[C@@H](CC(=O)N3CCN(c4ccccc4)CC3)CC[C@H]21 -32 ? -3 102* 27 4 -6
Cc1ccc(S(=O)(=O)Nc2cccc3c2O[C@@H](CN(C)Cc2ccc(C(=O)Nc4ccccc4N)cc2)[C@@H](C)CN([C@@H](C)CO)C3=O)cc1 -70 / 8 / / / /
COc1cccc(CNC(=O)C[C@H]2CC[C@@H](NC(=O)C3CCOCC3)[C@H](CO)O2)c1 10 -41 1 / / / /
C[C@H](CO)N1C[C@H](C)[C@@H](CN(C)Cc2ccc(-c3ccccc3)cc2)Oc2ccc(NS(=O)(=O)c3ccc(Cl)cc3)cc2C1=O 7 96 7 / / / /
C[C@H]1CN([C@@H](C)CO)S(=O)(=O)c2ccc(C#CC3CC3)cc2O[C@@H]1CN(C)C(=O)c1ccncc1 -66 86 -13 / / / /
C[C@H]1CN([C@@H](C)CO)S(=O)(=O)c2ccc(C#CCN(C)C)cc2O[C@H]1CN(C)Cc1ccc2c(c1)OCO2 -68 104* 9 101* 53 13 26*
COc1ccc2c3c(n(C)c2c1)[C@@H](CO)N(CC1CC1)CC31CCN(C(=O)Nc2c(C)noc2C)CC1 -41 / -6 / / / /
CC(=O)NC[C@@H]1[C@H](c2ccc(-c3cccc(F)c3)cc2)[C@H](CO)N1C(C)=O 9 35 -6 / / / /
C[C@@H]1CN([C@@H](C)CO)C(=O)c2cc(C3=CCCC3)cnc2O[C@@H]1CN(C)C(=O)Nc1ccc(C(F)(F)F)cc1 -30 ? 32 108* 88 ? 104*
CO[C@H]1CN(C)C(=O)c2cc(NC(=O)Nc3cc(F)ccc3F)ccc2OC[C@H](C)N(C)C[C@H]1C -21 2 / / / / /
O=C(c1ccccn1)N1CC[C@@H]2[C@@H](CO)Nc3ccc(-c4ccc(F)cc4)cc3[C@@H]21 21 112* -9 105* 80 7 16
CCCC#Cc1ccc2c(c1)O[C@H](CN(C)C(=O)c1ccccc1F)[C@@H](C)CN([C@@H](C)CO)S2(=O)=O -79 74 13 / / / /
C[C@@H]1CN([C@@H](C)CO)C(=O)c2cc(NC(=O)CCC(F)(F)F)ccc2O[C@H]1CN(C)C(=O)Nc1cccc2ccccc12 -7 27 -4 / / / /
CCC(=O)N1CC[C@@H]2[C@H]1c1cc(-c3ccc(F)cc3)ccc1N(C)[C@@H]2CO -9 101* 6 107* 66 8 24*
CCC(=O)NC[C@H]1[C@@H](c2ccc(C3=CCCC3)cc2)[C@@H](CO)N1C(C)=O 1 77 -6 / / / /
O=C(c1cnccn1)N1CC[C@@H]2[C@H](CO)Nc3ccc(C#Cc4cccnc4)cc3[C@@H]21 0 32 -10 / / / /
C[C@H]1CN([C@@H](C)CO)S(=O)(=O)c2ccc(/C=C/c3ccccc3)cc2O[C@@H]1CN(C)Cc1ccc(C(=O)O)cc1 -18 80 17 / / / /
CNC(=O)C[C@@H]1CC[C@H]2[C@@H](COC[C@@H](O)CN2C(=O)c2ccccn2)O1 5 1 / / / / /
C[C@H](CO)N1C[C@H](C)[C@@H](CN(C)C)Oc2cc(C#CC3CCCCC3)ccc2S1(=O)=O -54 76 16 / / / /
CN1c2ccc(-c3cccc(C#N)c3)cc2[C@@H]2[C@@H](CCN2S(=O)(=O)c2ccccc2F)[C@@H]1CO -33 92* 2 108* 70 ? 6
C[C@@H]1CCCCO[C@H](CN(C)C(=O)Nc2cccc3ccccc23)[C@@H](C)CN([C@H](C)CO)C(=O)c2cc(NC(=O)Nc3cccc4ccccc34)ccc2O1 -48 8 / / / / /
C[C@@H](O)C#Cc1cnc2c(c1)C(=O)N([C@@H](C)CO)C[C@H](C)[C@@H](CN(C)CC1CCCC1)O2 12 -71 -2 / / / /
Cc1ccc(S(=O)(=O)N(C)C[C@@H]2Oc3ccc(NC(=O)CCN4CCOCC4)cc3CC(=O)N([C@@H](C)CO)C[C@H]2C)cc1 -59 44 0 / / / /
Cc1ccccc1-c1ccc([C@@H]2[C@H](CO)N3CCCCN(C(=O)NC4CCCC4)C[C@@H]23)cc1 -32 118* 40 106* 90 25 105*
SMILES Pf_Dd2_inh T_cruzi_growth-1 C_diff_growth T_cruzi_growth-2 T_cruzi_growth-3 NIH3T3_tox NIH3T3_tox_2
CO[C@@H]1CN(C)C(=O)c2ccc(NC(=O)C3CCCC3)cc2OC[C@@H](C)N(S(=O)(=O)c2ccc(Cl)cc2)C[C@H]1C -76 50 13 / / / /
Cc1ccccc1-c1ccc([C@H]2[C@H]3CN(S(C)(=O)=O)CCCCN3[C@H]2CO)cc1 -20 22 -6 / / / /
COc1cccc(NC(=O)N[C@@H]2C=C[C@@H](CC(=O)N3CCN(C)CC3)O[C@H]2CO)c1 -6 9 0 / / / /
C[C@@H]1CN([C@@H](C)CO)C(=O)c2cc(NS(=O)(=O)c3ccc(Cl)cc3)ccc2O[C@@H]1CN(C)Cc1ccc(-c2ccccc2)cc1 20 ? 17 ? 58 82* 103*
C[C@H](CO)N1C[C@H](C)[C@@H](CN(C)S(C)(=O)=O)Oc2ccc(NS(C)(=O)=O)cc2CC1=O 2 -22 0 / / / /
C[C@H](NC(=O)C[C@H]1C=C[C@H](NC(=O)C2CCOCC2)[C@H](CO)O1)c1ccccc1 2 98* -2 -13 -77 -3 -14

Screening results from PubChem.
